Of roughly 8,800 targets only a part is listed; those with a hit were picked by preference. About 0.5% of all pairs of compound and target were hits.
How the values were obtained:
Test in all cases: log2 fold change, soluble protein after heating vs DMSO (PISA); higher = thermal stabilisation; K562 lysate, 10 uM; active = over 0.2 and 3.5 SD of the protein, either way, in both replicates (recomputed)
erlotinib = compound: C#Cc1cccc(Nc2ncnc3cc(OCCOC)c(OCCOC)cc23)c1 [erlotinib]
Procedure, shortened: (§1)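 A 30 min treatment with 10 μM compound was applied to crude K562 extract at 1 mg/mL protein in PBS pH 7.4 with 1 mM MgCl2. Heating for 3 min spanned 48°C-58°C, after which aliquots were pooled, adjusted to 0.5% NP-40 at 4°C and spun at 21,000xg for 90 min. TMTpro 16plex LC-MS/MS of the supernatant, with channel sums equalised, gave values recorded as log-two fold change in thermal stability against solvent controls, from duplicates.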

[1] = compound: C/C(=N\NC(=O)C1=CC(=CC=C1)S(=O)(=O)N2CCOCC2)/C3=C(C=CC(=C3)Cl)O
Procedure, shortened: as §1

[2] = compound: C1=CC(=CC=C1C2=NC3=C(N2)C=C(C=C3)C(=O)N)OC4=CC=C(C=C4)Cl
Procedure, shortened: as §1

[3] = compound: C1=CC2=C(C=CC(=C2)/C=C\3/C(=O)NC(=NCC4=CC=CS4)S3)N=C1
Procedure, shortened: as §1

[4] = compound: C1=CC2=NC=CN=C2C=C1/C=C/3\C(=O)NC(=O)S3
Procedure, shortened: as §1

[5] = compound: C1=CC=C(C=C1)C2=NC(=C(N2)C3=CC=NC=C3)C4=CC(=C(C=C4)Cl)O
Procedure, shortened: as §1

[6] = compound: C1=CC=C2C(=C1)C3=NNC4=CC=CC(=C43)C2=O
Procedure, shortened: as §1

[7] = compound: C1CCN(C1)C(=O)NC2=CC=CC(=C2)NC3=NC=C(C(=N3)NCCC4=CN=CN4)Br
Procedure, shortened: as §1

[8] = compound: C1CN(CCC1(CC2=CC=C(C=C2)Cl)N)C3=NC=NC4=C3C=CN4
Procedure, shortened: as §1

IRAK-1-4 Inhibitor I = compound: C1COCCN1CCN2C3=CC=CC=C3N=C2NC(=O)C4=CC(=CC=C4)[N+](=O)[O-] [IRAK-1-4 Inhibitor I]
Procedure, shortened: as §1

Measured: log2 fold change

USP34 (UniProt Q70CQ2)
inactive: erlotinib 0.043 | [1] 0.018 | [2] -0.039 | [3] 0.029 | [4] -0.008 | [5] 0.012 | [6] -0.002 | [7] 0.003 | [8] 0.003 | IRAK-1-4 Inhibitor I -0.001

ZC3H11A (UniProt O75152)
inactive: erlotinib 0.021 | [1] -0.048 | [2] -0.027 | [3] 0.004 | [4] -0.048 | [5] 0.029 | [6] -0.02 | [7] -0.011 | [8] -0.003 | IRAK-1-4 Inhibitor I -0.012

VCPIP1 (UniProt Q96JH7)
inactive: erlotinib -0.054 | [1] -0.04 | [2] -0.002 | [3] 0.053 | [4] -0.037 | [5] 0.041 | [6] 0.006 | [7] 0 | [8] 0.038 | IRAK-1-4 Inhibitor I -0.035

XPNPEP1 isoform 3 (UniProt Q9NQW7)
inactive: erlotinib -0.001 | [1] 0.023 | [2] -0.019 | [3] 0.001 | [4] -0.007 | [5] -0.005 | [6] -0.011 | [7] -0.006 | [8] 0.005 | IRAK-1-4 Inhibitor I 0.009

VPS35L (UniProt Q7Z3J2)
inactive: erlotinib 0.005 | [1] -0.016 | [2] -0.028 | [3] -0.001 | [4] 0.002 | [5] 0.006 | [6] -0.038 | [7] -0.028 | [8] 0.006 | IRAK-1-4 Inhibitor I 0.04

WDR41 (UniProt Q9HAD4)
Sequence of UniProt Q9HAD4 (Q9HAD4 whole entry, looked up): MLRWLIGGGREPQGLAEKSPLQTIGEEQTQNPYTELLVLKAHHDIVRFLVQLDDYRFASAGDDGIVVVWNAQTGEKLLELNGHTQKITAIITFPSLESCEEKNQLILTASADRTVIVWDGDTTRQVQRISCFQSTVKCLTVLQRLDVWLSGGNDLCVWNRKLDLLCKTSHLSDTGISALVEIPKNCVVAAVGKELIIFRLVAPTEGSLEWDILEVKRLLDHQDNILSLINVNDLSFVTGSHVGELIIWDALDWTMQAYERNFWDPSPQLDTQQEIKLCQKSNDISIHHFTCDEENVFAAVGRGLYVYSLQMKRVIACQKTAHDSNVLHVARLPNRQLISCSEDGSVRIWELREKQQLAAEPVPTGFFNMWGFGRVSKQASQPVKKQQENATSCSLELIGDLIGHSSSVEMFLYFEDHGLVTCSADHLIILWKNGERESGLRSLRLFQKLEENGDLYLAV
inactive: erlotinib -0.071 | [1] -0.044 | [2] -0.021 | [3] 0.015 | [4] -0.027 | [5] -0.113 | [6] 0.031 | [7] -0.091 | [8] 0.049 | IRAK-1-4 Inhibitor I 0.029

YDJC (UniProt A8MPS7)
inactive: erlotinib -0.083 | [1] 0.036 | [2] -0.011 | [3] -0.012 | [4] -0.01 | [5] 0.029 | [6] -0.065 | [7] -0.034 | [8] 0.029 | IRAK-1-4 Inhibitor I -0.023

ZMAT2 (UniProt Q96NC0)
inactive: erlotinib 0.025 | [1] -0.037 | [2] 0.025 | [3] -0.023 | [4] -0.026 | [5] 0.023 | [6] 0.055 | [7] -0.007 | [8] -0.048 | IRAK-1-4 Inhibitor I 0.066

ZFPM1 (UniProt Q8IX07)
Sequence of UniProt Q8IX07 (Q8IX07 whole entry, looked up): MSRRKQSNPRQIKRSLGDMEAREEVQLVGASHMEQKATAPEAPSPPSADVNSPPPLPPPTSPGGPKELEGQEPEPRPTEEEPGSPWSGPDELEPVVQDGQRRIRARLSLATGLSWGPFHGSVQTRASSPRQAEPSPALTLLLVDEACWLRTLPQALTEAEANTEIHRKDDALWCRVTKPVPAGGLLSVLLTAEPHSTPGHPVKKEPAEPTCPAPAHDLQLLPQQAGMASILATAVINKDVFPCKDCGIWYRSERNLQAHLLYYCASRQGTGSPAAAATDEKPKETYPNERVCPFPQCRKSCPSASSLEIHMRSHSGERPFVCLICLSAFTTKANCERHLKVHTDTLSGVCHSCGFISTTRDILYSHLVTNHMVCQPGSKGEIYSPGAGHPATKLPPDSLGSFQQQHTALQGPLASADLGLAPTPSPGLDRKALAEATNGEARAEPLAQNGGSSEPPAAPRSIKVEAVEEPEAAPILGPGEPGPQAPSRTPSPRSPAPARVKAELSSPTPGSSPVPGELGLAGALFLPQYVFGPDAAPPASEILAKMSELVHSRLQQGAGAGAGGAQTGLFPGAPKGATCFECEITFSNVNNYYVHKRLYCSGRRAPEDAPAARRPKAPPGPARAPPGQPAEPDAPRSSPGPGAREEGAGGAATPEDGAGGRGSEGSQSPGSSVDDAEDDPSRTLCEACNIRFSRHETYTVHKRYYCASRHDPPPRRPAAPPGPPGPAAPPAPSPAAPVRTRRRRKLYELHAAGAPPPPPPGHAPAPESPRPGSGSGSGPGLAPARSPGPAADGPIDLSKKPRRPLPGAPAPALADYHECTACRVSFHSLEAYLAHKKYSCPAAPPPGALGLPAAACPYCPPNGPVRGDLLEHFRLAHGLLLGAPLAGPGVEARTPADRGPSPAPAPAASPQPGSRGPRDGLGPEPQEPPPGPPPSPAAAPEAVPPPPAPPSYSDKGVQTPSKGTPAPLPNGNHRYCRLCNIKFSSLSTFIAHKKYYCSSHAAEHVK
inactive: erlotinib 0.015 | [1] 0.039 | [2] 0.047 | [3] -0.041 | [4] 0.005 | [5] -0.01 | [6] 0.021 | [7] 0.031 | [8] -0.01 | IRAK-1-4 Inhibitor I 0.077

YRDC (UniProt Q86U90)
inactive: erlotinib 0.009 | [1] 0.03 | [2] -0.001 | [3] -0.018 | [4] -0.021 | [5] 0.036 | [6] 0.081 | [7] -0.065 | [8] 0.006 | IRAK-1-4 Inhibitor I -0.02

YLPM1 (UniProt P49750)
inactive: erlotinib 0.026 | [1] -0.04 | [2] 0.035 | [3] -0.043 | [4] -0.018 | [5] -0.004 | [6] 0.022 | [7] 0.044 | [8] 0.019 | IRAK-1-4 Inhibitor I 0.027

USP3 (UniProt Q9Y6I4)
inactive: erlotinib -0.001 | [1] 0.05 | [2] 0.033 | [3] 0.031 | [4] 0.018 | [5] 0.011 | [6] 0.014 | [7] -0.037 | [8] 0.035 | IRAK-1-4 Inhibitor I -0.044

ZNF451 (UniProt Q9Y4E5)
inactive: erlotinib 0.036 | [1] -0.064 | [2] -0.007 | [3] -0.002 | [4] -0.032 | [5] 0.002 | [6] -0.014 | [7] -0.096 | [8] 0.026 | IRAK-1-4 Inhibitor I -0.009

UNC45A (UniProt Q9H3U1)
Sequence of UniProt Q9H3U1 (Q9H3U1 whole entry, looked up): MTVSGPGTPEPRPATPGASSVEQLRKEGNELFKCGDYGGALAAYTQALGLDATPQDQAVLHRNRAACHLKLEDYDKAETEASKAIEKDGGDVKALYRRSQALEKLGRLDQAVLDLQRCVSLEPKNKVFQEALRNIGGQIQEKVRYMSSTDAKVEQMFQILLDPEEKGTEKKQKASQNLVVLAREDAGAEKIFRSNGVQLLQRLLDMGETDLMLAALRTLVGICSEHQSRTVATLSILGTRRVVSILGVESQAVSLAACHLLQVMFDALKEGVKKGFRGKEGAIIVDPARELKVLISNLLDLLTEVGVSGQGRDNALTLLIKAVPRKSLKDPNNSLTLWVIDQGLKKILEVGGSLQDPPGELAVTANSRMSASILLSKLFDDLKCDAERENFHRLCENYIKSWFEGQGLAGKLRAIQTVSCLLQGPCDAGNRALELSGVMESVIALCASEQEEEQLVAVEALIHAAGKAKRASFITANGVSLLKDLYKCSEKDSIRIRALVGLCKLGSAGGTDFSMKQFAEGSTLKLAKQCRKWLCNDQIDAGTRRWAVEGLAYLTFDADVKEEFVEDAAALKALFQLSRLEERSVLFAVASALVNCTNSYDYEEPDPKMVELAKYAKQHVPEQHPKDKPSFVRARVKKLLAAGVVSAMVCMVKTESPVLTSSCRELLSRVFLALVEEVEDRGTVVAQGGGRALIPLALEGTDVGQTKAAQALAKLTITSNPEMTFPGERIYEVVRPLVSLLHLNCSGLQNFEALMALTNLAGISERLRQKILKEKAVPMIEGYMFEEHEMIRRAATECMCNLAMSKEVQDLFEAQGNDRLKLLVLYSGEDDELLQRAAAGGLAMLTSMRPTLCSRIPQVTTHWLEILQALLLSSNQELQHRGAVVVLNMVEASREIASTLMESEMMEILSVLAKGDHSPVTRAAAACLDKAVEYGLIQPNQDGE
inactive: erlotinib 0.016 | [1] 0.014 | [2] -0.039 | [3] -0.006 | [4] 0.001 | [5] -0.024 | [6] -0.037 | [7] -0.015 | [8] -0.002 | IRAK-1-4 Inhibitor I -0.001

WDR91 (UniProt A4D1P6)
inactive: erlotinib 0.02 | [1] 0.04 | [2] -0.019 | [3] 0.038 | [4] -0.034 | [5] 0.002 | [6] 0.019 | [7] -0.011 | [8] -0.007 | IRAK-1-4 Inhibitor I -0.013

USP9X (UniProt Q93008)
inactive: erlotinib 0.034 | [1] 0.013 | [2] -0.008 | [3] 0.015 | [4] 0.014 | [5] 0.003 | [6] -0.019 | [7] -0.005 | [8] -0.013 | IRAK-1-4 Inhibitor I 0.022

ZNF217 (UniProt O75362)
inactive: erlotinib -0.014 | [1] -0.043 | [2] 0.06 | [3] -0.132 | [4] -0.004 | [5] 0.027 | [6] -0.162 | [7] -0.014 | [8] 0.028 | IRAK-1-4 Inhibitor I 0.007

UXT isoform 2 (UniProt Q9UBK9)
inactive: erlotinib 0.012 | [1] -0.036 | [2] 0.033 | [3] 0.021 | [4] -0.054 | [5] 0.035 | [6] 0.012 | [7] -0.033 | [8] 0.186 | IRAK-1-4 Inhibitor I 0.007

ZZEF1 (UniProt O43149)
inactive: erlotinib 0.008 | [1] -0.019 | [2] -0.012 | [3] 0.019 | [4] -0.012 | [5] -0.009 | [6] -0.017 | [7] -0.011 | [8] -0.009 | IRAK-1-4 Inhibitor I 0.017

ZMYM4 (UniProt Q5VZL5)
inactive: erlotinib -0.023 | [1] -0.068 | [2] 0.027 | [3] 0.073 | [4] -0.099 | [5] 0.042 | [6] -0.088 | [7] -0.09 | [8] 0.015 | IRAK-1-4 Inhibitor I 0.005

WDR6 (UniProt Q9NNW5)
inactive: erlotinib 0.001 | [1] 0.01 | [2] 0.002 | [3] 0.026 | [4] -0.01 | [5] 0 | [6] -0.014 | [7] -0.02 | [8] 0.021 | IRAK-1-4 Inhibitor I -0.011

ZMYM2 (UniProt Q9UBW7)
inactive: erlotinib 0.036 | [1] -0.049 | [2] 0.038 | [3] 0.073 | [4] -0.022 | [5] 0.053 | [6] -0.05 | [7] -0.209 | [8] 0.116 | IRAK-1-4 Inhibitor I 0.07

WDR62 isoform 4 (UniProt O43379)
inactive: erlotinib 0.017 | [1] -0.027 | [2] -0.018 | [3] -0.007 | [4] -0.012 | [5] 0.017 | [6] -0.052 | [7] 0.024 | [8] -0.008 | IRAK-1-4 Inhibitor I 0.011

WDR20 isoform 7 (UniProt Q8TBZ3)
inactive: erlotinib -0.001 | [1] -0.105 | [2] 0.043 | [3] 0.04 | [4] -0.117 | [5] 0.094 | [6] -0.016 | [7] -0.05 | [8] 0.092 | IRAK-1-4 Inhibitor I 0.026

ZNHIT6 (UniProt Q9NWK9)
inactive: erlotinib 0.059 | [1] 0.475 | [2] 0.062 | [3] 0.024 | [4] -0.007 | [5] -0.008 | [6] -0.068 | [7] 0 | [8] 0.014 | IRAK-1-4 Inhibitor I 0.003

ZNF644 (UniProt Q9H582)
Sequence of UniProt Q9H582 (Q9H582 whole entry, looked up): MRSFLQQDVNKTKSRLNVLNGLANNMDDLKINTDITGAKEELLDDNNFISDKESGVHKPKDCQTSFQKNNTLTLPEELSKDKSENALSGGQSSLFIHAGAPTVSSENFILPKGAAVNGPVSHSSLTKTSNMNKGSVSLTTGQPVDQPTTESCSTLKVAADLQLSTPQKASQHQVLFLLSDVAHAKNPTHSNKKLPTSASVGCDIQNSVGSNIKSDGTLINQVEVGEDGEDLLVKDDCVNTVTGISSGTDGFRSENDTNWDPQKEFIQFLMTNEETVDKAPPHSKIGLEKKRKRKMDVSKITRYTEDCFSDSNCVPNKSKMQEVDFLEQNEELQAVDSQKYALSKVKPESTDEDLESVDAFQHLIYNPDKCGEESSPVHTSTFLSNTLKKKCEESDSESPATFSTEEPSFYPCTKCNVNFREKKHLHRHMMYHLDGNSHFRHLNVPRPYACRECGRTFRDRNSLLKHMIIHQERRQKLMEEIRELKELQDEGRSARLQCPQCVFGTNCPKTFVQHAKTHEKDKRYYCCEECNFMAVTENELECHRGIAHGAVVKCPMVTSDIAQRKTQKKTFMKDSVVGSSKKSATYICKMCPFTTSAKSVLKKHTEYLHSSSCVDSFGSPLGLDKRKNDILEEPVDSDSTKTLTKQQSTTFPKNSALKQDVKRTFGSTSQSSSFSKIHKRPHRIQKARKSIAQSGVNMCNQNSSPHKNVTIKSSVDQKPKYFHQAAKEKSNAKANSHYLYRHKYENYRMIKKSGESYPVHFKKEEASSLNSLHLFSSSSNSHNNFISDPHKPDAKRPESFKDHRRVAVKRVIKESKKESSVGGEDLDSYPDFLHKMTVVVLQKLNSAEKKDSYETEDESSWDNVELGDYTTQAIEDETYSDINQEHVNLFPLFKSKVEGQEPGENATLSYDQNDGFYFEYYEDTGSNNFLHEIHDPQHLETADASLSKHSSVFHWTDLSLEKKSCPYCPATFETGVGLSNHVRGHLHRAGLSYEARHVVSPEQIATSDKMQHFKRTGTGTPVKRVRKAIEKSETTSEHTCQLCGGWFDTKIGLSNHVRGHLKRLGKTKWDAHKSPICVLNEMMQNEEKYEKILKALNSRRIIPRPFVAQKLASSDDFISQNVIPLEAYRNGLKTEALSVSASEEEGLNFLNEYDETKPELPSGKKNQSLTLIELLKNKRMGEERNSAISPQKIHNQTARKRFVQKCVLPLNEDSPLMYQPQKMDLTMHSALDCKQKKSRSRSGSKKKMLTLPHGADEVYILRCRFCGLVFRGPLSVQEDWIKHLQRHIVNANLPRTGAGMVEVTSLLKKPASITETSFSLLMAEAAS
inactive: erlotinib 0.192 | [1] -0.085 | [2] 0.071 | [3] 0.075 | [4] 0.066 | [5] -0.115 | [6] -0.04 | [7] 0.036 | [8] -0.037 | IRAK-1-4 Inhibitor I 0.035

XPO1 (UniProt O14980)
Sequence of UniProt O14980 (O14980 whole entry, looked up): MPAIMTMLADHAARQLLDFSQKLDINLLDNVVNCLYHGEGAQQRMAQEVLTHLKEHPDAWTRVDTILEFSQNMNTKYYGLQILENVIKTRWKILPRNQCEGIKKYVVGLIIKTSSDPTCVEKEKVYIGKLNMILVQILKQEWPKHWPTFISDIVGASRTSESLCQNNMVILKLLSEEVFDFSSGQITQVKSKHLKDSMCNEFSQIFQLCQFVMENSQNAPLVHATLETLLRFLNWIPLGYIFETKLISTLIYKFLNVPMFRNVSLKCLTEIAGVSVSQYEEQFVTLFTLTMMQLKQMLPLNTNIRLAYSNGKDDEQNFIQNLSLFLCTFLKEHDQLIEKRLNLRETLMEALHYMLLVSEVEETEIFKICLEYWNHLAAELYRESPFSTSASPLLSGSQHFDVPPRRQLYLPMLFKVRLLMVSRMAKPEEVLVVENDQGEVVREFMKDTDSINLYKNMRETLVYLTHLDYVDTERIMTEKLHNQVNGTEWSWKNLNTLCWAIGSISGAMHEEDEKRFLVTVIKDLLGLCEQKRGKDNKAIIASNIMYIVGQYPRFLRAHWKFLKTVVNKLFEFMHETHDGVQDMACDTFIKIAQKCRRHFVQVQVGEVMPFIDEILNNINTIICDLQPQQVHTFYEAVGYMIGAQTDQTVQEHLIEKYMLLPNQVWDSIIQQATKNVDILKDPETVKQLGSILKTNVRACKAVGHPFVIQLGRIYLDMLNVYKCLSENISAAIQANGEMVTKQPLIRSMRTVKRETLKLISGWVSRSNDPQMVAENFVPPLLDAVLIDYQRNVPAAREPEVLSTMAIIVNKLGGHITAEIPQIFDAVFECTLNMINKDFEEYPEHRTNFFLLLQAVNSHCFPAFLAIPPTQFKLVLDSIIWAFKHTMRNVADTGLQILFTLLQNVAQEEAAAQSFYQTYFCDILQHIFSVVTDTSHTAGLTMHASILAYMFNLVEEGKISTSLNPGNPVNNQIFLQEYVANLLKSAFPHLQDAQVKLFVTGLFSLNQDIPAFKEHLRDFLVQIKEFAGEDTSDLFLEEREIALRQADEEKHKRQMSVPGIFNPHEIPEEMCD
inactive: erlotinib 0.021 | [1] 0.025 | [2] -0.015 | [3] 0.017 | [4] 0.026 | [5] -0.031 | [6] -0.045 | [7] -0.005 | [8] 0.033 | IRAK-1-4 Inhibitor I 0.016

UTP18 (UniProt Q9Y5J1)
inactive: erlotinib 0.055 | [1] 0.072 | [2] 0.051 | [3] -0.056 | [4] 0.129 | [5] 0.038 | [6] -0.068 | [7] -0.122 | [8] 0.107 | IRAK-1-4 Inhibitor I -0.031

ZSWIM8 isoform 4 (UniProt A7E2V4)
active: [1] 0.508
inactive: erlotinib 0.025 | [2] -0.053 | [3] 0.02 | [4] -0.044 | [5] -0.021 | [6] -0.163 | [7] -0.239 | [8] 0.109 | IRAK-1-4 Inhibitor I -0.122

VPS37B (UniProt Q9H9H4)
Sequence of UniProt Q9H9H4 (Q9H9H4 whole entry, looked up): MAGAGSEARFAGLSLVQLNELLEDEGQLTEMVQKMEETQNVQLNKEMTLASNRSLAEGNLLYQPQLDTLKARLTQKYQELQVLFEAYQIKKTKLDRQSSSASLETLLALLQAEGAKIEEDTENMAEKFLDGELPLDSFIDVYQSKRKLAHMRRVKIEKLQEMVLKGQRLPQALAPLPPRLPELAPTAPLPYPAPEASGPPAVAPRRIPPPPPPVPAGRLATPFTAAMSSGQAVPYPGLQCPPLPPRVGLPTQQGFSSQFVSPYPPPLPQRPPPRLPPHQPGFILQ
inactive: erlotinib -0.046 | [1] 0.078 | [2] 0.059 | [3] 0.002 | [4] -0.011 | [5] 0.031 | [6] 0 | [7] 0.043 | [8] 0.098 | IRAK-1-4 Inhibitor I -0.012

From the supplement of paper PMC10849652
